Assay [1] in a line: ATG_M_61_XSP1: Attagene TRANS-FACTORIAL Multi-Species (XSP1) HepG2 Assay for M61 Transcription Factor (Internal Marker) (AID 2283797). Put shortly:
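Background-control readout: reporter transcripts measured by RT-PCR and capillary electrophoresis 24 h after dosing transiently transfected HepG2 multi-reporter cells, with 3 nM 6-alpha-fluorotestosterone present. Fitted in the positive direction relative to DMSO.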

Assay [2] in a line: ATG_M_19_XSP1: Attagene TRANS-FACTORIAL Multi-Species (XSP1) HepG2 Assay for M19 Transcription Factor (Internal Marker) (AID 2283798). An outline of the steps:
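Readout is reporter mRNA induction quantified via RT-PCR, 6-FAM labeling, HpaI digestion and capillary electrophoresis, fitted in the positive direction versus DMSO baseline. Transfected HepG2 cells exposed 24 h, medium including 3 nM 6-alpha-fluorotestosterone.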

Assay [3] is described as follows: ATG_M_32_XSP1: Attagene TRANS-FACTORIAL Multi-Species (XSP1) HepG2 Assay for M32 Transcription Factor (Internal Marker) (AID 2283799). Put shortly: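 Reporter transcripts from the M32 internal-control unit measured by RT-PCR, FAM labelling, HpaI digestion and capillary electrophoresis after 24 h compound exposure of transfected HepG2, 3 nM 6-alpha-fluorotestosterone included; DMSO baseline, positive-direction fit.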

Assay [4] relates to zebrafish Peroxisome Proliferator-activated Receptor gamma (PPARg), gene 557037. The assay can be described thus: ATG_zfPPARg_XSP1: Attagene TRANS-FACTORIAL Multi-Species (XSP1) HepG2 Assay for zebrafish Peroxisome Proliferator-activated Receptor gamma (PPARg) (AID 2283801). Put shortly: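 Trans-activation readout of chimeric zebrafish PPARg–GAL4 in transiently transfected human HepG2 cells, 24 h chemical exposure (medium includes 3 nM 6-alpha-fluorotestosterone). Reporter transcripts measured by RT-PCR and capillary electrophoresis, fitted as gain over DMSO.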

The target of assay [5] is Nuclear receptor subfamily 1 group I member 2 (Mus musculus) (UniProt O54915). As to the kind of experiment: ATG_mPXR_XSP1: Attagene TRANS-FACTORIAL Multi-Species (XSP1) HepG2 Assay for mouse Pregnane X Receptor (PXR) (AID 2283803). An outline of the steps:
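Transiently transfected HepG2 cells expressing a receptor-Gal4 chimera drive a GAL4-UAS reporter; 3 nM 6-alpha-fluorotestosterone included. Reporter mRNA read 24 h post-dose by RT-PCR and capillary electrophoresis; gain of signal relative to DMSO.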

Assay [6] concerns the target frog Thyroid hormone Receptor alpha (TRa), thra-a (gene 397942) (UniProt P15204). The assay can be described thus: ATG_frTRa_XSP1: Attagene TRANS-FACTORIAL Multi-Species (XSP1) HepG2 Assay for frog Thyroid hormone Receptor alpha (TRa) (AID 2283804). An outline of the steps:
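Reporter transcript induction, measured by RT-PCR with 6-FAM labelling and capillary electrophoresis, 24 hr after dosing transiently transfected HepG2 cells expressing a frog TRa-GAL4 fusion; medium contained 3 nM 6-alpha-fluorotestosterone; increase over DMSO scored.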

The subject of assay [7] is turtle Thyroid Hormone Receptor, alpha (TRa), gene 101949057. The assay can be described thus: ATG_trTRa_XSP1: Attagene TRANS-FACTORIAL Multi-Species (XSP1) HepG2 Assay for turtle Thyroid Hormone Receptor, alpha (TRa) (AID 2283806). Here is the method:
(§1) ATG_XSP1_multi-species_TRANS is a cell-based, multiplexed assay created by modifying the existing Attagene TRANS-FACTORIAL system to include a panel of nuclear receptors from some or all the following species: human (Homo sapiens), mouse (Mus musculus), frog (Xenopus laevis), zebrafish (Danio rerio), chicken (Gallus gallus), and turtle (Chrysemys picta). The ECOTOX-FACTORIAL format uses HepG2, a human liver cell line, with measurements taken at 24 hours after chemical dosing in a 24-well plate. Xsp1 included 3 nM 6-alpha-fluorotestosterone to partially stimulate the androgen receptor.ATG_trTRa_XSP1 is one of 29 assay components measured or calculated from the ATG_XSP1_multi-species_TRANS assay. It is designed to make measurements of mRNA induction, a form of inducible reporter, as detected with fluorescence intensity signals by Reverse transcription polymerase chain reaction (RT-PCR) and Capillary electrophoresis technology.The assay endpoint ATG_trTRa_XSP1 was analyzed in the positive analysis fitting direction relative to DMSO as the negative control and baseline of activity. Using a type of inducible reporter, measures of mRNA for gain-of-signal activity can be used to understand the reporter gene at the transcription factor-level as they relate to the gene TR. Furthermore, this assay endpoint can be referred to as a primary readout, because this assay has produced multiple assay endpoints where this one serves a reporter gene function. To generalize the intended target to other relatable targets, this assay endpoint is annotated to the nuclear receptor intended target family, where the subfamily is non-steroidal.
(§2) Human liver HepG2 cells are transiently transfected with multiple reporter transcription units (MRTUs) in 6-well plates using FuGene 6 reagent (Roche; 3 ml FuGene/1 mg DNA). The MRTU constructs are regulated by a cis-regulating element (promoter). […] A major difference between the CIS and TRANS system is that in CIS activities of endogenous TFs are measured, whereas the TRANS assay evaluates changes in activities of exogenous, chimeric NR-Gal4 proteins. […] At the end of 24 hour incubation, total RNA was isolated using TriZol reagent (Invitrogen). The isolated RNA is then reverse-transcribed using oligo(dT) primer and Mo-MLV reverse transcriptase (Invitrogen) with DNAse I (Ambion) treatment for 30 min. The one-tenth of the produced cDNA was amplified by PCR using Taq DNA polymerase (Invitrogen) and two reporter sequence-specific primers. The PCR products were fluorescently labeled by primer extension with 6-arboxyfluorescein (6-FAM) 5'-labeled reporter sequence-specific primer (2 min at 95 C, 20 s at 68 C and 10 min at 72 C) and these products were digested with 5U of HpaI (New England Biolabs) for 2h at 37 C. The fragments were purified using Qiaquick PCR columns (Qiagen), analyzed on an ABI 3130xL genetic analyzer (Applied Biosystems) with peak positions identified by using a set of X-rhodamine (ROX)-labeled MapMarker1000 molecular weight standards (BioVentures). The raw capillary electrophoresis data was processed using Attagraph software (Attagene).

For assay [8], the target named is human Thyroid hormone Receptor alpha (TRa), THRA (gene 7067) (UniProt P10827). As to the kind of experiment: ATG_hTRa_XSP1: Attagene TRANS-FACTORIAL Multi-Species (XSP1) HepG2 Assay for human Thyroid hormone Receptor alpha (TRa) (AID 2283805). Here is the method:
as §1, with “receptor.ATG_hTRa_XSP1” for “receptor.ATG_trTRa_XSP1”, “ATG_hTRa_XSP1” for “ATG_trTRa_XSP1”
as §2, with “The one-tenth of the produced cDNA was amplified by PCR using Taq DNA polymerase (Invitrogen) and two reporter sequence-specific primers. The PCR products were fluorescently labeled by primer extension with 6-arboxyfluorescein (6-FAM) 5'-labeled reporter sequence-specific primer (2 min at 95 C, 20 s at 68 C and 10 min at 72 C) and these products were digested with 5U of HpaI (New England Biolabs) for 2h at 37 C.” left out, “The raw capillary electrophoresis data was processed using Attagraph software (Attagene).” left out

The target of assay [9] is Peroxisome proliferator-activated receptor gamma (Homo sapiens) (UniProt P37231). As to the kind of experiment: ATG_hPPARg_XSP1: Attagene TRANS-FACTORIAL Multi-Species (XSP1) HepG2 Assay for human Peroxisome Proliferator-activated Receptor gamma (PPARg) (AID 2283800). An outline of the steps:
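Reporter mRNA induction, measured by RT-PCR with capillary electrophoresis 24 h after dosing, scored as gain over DMSO. Transfected HepG2 cells express exogenous NR-Gal4 chimeras driving GAL4-UAS reporters; medium includes 3 nM 6-alpha-fluorotestosterone.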

For assay [10], the target named is mouse Peroxisome Proliferator-activated Receptor gamma (PPARg), Pparg (gene 19016) (UniProt P37238). As to the kind of experiment: ATG_mPPARg_XSP1: Attagene TRANS-FACTORIAL Multi-Species (XSP1) HepG2 Assay for mouse Peroxisome Proliferator-activated Receptor gamma (PPARg) (AID 2283802). Here is the method:
as §1, with “receptor.ATG_mPPARg_XSP1” for “receptor.ATG_trTRa_XSP1”, “ATG_mPPARg_XSP1” for “ATG_trTRa_XSP1”, “PPARg.” for “TR.”
as §2, with “The one-tenth of the produced cDNA was amplified by PCR using Taq DNA polymerase (Invitrogen) and two reporter sequence-specific primers. The PCR products were fluorescently labeled by primer extension with 6-arboxyfluorescein (6-FAM) 5'-labeled reporter sequence-specific primer (2 min at 95 C, 20 s at 68 C and 10 min at 72 C) and these products were digested with 5U of HpaI (New England Biolabs) for 2h at 37 C.” left out, “The raw capillary electrophoresis data was processed using Attagraph software (Attagene).” left out

Molecules are shown by their SMILES. Records with an inconclusive call do not appear. Calls of active or inactive are those of the source. Rule for the calls: active = hit-call score of the fitted dose curve at least 0.9, where 1 is the maximum; inconclusive = response in the unintended direction; inactive = score below 0.9.

frog Thyroid hormone Receptor alpha (TRa), thra-a (gene 397942), sequence (P15204 whole entry, looked up, the tested form may be a part): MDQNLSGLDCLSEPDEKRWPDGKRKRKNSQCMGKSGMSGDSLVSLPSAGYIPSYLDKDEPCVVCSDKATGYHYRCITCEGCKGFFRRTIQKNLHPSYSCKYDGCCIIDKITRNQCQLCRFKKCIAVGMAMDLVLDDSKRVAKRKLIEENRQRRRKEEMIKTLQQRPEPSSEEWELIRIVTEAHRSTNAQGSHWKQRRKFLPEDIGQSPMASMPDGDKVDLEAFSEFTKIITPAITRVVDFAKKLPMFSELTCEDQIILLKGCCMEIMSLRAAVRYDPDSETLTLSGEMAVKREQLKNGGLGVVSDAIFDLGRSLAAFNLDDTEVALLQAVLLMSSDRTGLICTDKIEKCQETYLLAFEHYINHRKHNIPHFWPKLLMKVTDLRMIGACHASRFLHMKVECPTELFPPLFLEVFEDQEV
Peroxisome proliferator-activated receptor gamma (Homo sapiens), sequence (P37231 whole entry, looked up, the tested form may be a part): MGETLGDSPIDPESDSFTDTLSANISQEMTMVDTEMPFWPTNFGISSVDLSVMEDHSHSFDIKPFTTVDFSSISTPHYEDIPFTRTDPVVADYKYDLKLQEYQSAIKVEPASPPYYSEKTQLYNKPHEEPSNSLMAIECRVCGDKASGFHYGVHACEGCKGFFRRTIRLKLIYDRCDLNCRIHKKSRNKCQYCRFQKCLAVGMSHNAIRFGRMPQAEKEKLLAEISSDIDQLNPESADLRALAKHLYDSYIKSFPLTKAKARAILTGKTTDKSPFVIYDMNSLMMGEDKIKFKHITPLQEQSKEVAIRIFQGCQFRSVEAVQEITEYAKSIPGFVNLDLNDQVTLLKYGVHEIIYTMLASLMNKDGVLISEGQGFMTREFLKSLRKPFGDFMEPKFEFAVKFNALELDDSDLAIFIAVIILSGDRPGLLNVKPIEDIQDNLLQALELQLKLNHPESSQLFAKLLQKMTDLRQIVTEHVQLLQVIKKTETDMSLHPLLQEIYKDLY
mouse Peroxisome Proliferator-activated Receptor gamma (PPARg), Pparg (gene 19016), sequence (P37238 whole entry, looked up): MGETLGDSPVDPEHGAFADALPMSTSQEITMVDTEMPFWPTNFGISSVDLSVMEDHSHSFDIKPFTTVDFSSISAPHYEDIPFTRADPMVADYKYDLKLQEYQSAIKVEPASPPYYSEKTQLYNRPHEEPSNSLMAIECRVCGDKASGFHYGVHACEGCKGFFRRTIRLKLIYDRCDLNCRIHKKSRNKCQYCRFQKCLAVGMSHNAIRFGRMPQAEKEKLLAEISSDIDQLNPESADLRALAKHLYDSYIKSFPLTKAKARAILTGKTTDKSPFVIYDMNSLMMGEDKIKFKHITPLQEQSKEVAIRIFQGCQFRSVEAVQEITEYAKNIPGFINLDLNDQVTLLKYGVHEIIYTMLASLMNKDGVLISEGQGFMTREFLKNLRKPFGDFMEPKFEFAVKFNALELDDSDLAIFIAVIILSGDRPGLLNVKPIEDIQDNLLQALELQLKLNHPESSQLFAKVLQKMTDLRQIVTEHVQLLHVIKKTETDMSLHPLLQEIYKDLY
human Thyroid hormone Receptor alpha (TRa), THRA (gene 7067), sequence (P10827 whole entry, looked up): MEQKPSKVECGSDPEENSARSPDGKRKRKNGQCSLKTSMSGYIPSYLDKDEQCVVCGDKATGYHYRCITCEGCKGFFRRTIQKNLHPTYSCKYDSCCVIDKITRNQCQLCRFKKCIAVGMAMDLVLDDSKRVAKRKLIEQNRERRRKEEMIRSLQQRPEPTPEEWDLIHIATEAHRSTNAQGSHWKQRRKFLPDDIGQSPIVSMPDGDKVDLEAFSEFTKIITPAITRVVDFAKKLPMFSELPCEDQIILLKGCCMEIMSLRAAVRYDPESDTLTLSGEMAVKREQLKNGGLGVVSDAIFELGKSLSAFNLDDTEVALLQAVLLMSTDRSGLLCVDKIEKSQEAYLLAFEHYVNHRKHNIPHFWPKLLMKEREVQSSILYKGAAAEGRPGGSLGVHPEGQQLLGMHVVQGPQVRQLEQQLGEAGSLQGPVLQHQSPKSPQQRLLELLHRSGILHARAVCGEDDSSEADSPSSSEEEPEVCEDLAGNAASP
Nuclear receptor subfamily 1 group I member 2 (Mus musculus), sequence (O54915 whole entry, looked up, the tested form may be a part): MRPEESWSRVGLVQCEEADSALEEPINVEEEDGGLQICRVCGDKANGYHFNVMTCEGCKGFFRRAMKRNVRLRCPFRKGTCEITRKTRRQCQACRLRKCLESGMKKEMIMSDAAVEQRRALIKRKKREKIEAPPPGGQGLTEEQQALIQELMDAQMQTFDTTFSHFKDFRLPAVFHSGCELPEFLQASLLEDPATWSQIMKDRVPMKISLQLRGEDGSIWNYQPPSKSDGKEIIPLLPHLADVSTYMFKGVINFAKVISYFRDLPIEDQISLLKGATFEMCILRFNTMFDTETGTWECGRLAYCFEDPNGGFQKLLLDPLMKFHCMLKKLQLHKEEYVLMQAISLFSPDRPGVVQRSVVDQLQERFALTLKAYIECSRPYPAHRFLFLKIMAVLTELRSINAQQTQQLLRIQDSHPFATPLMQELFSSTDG

Consider `CC(C)(C)CC(C)(C)c1ccc(O)cc1`, for which the result in [1], in assay [2], in assay [3], in [4], in assay [5] and in assay [6] was inactive. In addition, in assay [7], the result was inactive.

Turning to `C[C@]12CCC(=O)C[C@@H]1CC[C@@H]1[C@@H]2CC[C@]2(C)[C@@H](O)CC[C@@H]12`, the result in assay [2], in [3], in assay [8] and in assay [7] was inactive.

For the molecule `CC1(C)CCC(Cc2ccc(Cl)cc2)C1(O)Cn1cncn1` (centres undefined), the outcome in assay [1], in assay [3], in assay [9], in assay [4] and in assay [7] was inactive. In addition, the AC50 in assay [10] was 78.6 µM (active); in [5] it was 2.24 µM (active).

As for `COP(=O)(OC)O/C(=C\Cl)c1cc(Cl)c(Cl)cc1Cl`, the result in assay [1] and in assay [4] was inactive. The AC50 in assay [9] is 14 µM (active); in assay [10] it was 32.3 µM (active); in assay [5], 30.3 µM (active).

Turning to `CC12CC1(C)C(=O)N(c1cc(Cl)cc(Cl)c1)C2=O` (centres undefined), the result in assay [1], in assay [9], in assay [6], in assay [8] and in assay [7] was inactive. Also, the half-maximal activity concentration (AC50) in assay [10] is 39.2 µM (active); in assay [5], 19.7 µM (active).

In the case of `O=C1C2(Cl)C3(Cl)C4(Cl)C(Cl)(Cl)C5(Cl)C3(Cl)C1(Cl)C5(Cl)C24Cl` (centres undefined), the molecule was classed as inactive in assay [1], in assay [6], in [8] and in assay [7].

Consider `CC(C)(C)c1cc(O)ccc1O`, for which the outcome in assay [1], in [4], in assay [6] and in assay [8] was inactive. For the same molecule, the AC50 in assay [10] is 14.9 µM (active).

As a reminder, the AC50 is the midpoint of the concentration-response curve, whichever way the signal moves.
